From PubChem BioAssay AID623911 (Vanderbilt High Throughput Screening Facility, 2012)
The campaign covered roughly 2,100 compounds. About 770 (37%) were called active. The list shows a part of the results. Unmarked numbers belong to inactive results.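 Rule for the calls: active = by-eye trace score of 1 for enhancers or -1 for inhibitors, so actives lie on both sides (some results past the limit were not filed as active); inactive = score 0, or 3 fluorescent, or 4 baseline rise.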

target: G protein-activated inward rectifier potassium channel 2 (Homo sapiens) + G protein-activated inward rectifier potassium channel 1 (Homo sapiens) (UniProt P48051+P48549); experiment: GIRK1/2 thallium flux modulators, retest, confirmation, cell-based, HEK293 rmGlu8/hGIRK1/2, FluoZin-2 (AID 623911); settings: HEK293 rmGlu8/hGIRK1/2, thallium flux FluoZin-2; actives lie on both sides; glutamate co-added at its EC20 level
Sequence (P48051 whole entry, looked up): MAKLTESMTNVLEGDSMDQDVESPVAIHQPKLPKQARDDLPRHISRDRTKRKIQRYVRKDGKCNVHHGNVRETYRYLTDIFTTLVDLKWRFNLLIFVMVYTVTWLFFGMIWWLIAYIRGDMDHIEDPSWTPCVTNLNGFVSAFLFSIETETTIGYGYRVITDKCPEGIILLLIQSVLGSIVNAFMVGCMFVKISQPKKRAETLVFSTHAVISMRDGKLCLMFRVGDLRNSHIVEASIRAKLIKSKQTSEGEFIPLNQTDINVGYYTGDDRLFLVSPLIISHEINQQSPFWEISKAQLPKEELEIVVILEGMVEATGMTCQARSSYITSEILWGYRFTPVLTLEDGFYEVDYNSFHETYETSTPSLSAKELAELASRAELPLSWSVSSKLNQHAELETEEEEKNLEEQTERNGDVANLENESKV
Sequence (P48549 whole entry, looked up): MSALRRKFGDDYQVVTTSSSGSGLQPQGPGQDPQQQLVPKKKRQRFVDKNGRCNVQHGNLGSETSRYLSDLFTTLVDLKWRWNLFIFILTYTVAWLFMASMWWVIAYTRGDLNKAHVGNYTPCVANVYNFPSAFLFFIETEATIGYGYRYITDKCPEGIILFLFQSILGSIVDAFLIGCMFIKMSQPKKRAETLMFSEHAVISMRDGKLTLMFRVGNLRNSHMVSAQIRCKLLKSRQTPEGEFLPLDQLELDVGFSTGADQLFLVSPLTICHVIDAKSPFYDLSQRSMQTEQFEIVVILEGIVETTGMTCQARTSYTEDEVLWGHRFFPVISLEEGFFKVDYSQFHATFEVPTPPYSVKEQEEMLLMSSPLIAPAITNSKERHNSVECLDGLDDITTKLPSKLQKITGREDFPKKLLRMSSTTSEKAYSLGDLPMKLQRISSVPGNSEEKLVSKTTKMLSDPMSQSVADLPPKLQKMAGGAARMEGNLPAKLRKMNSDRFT

Row | SMILES | manual score
1 | CCCC(=O)Nc1ccc(NC(=O)C2CC2)cn1 | 0
2 | CN(C)CCCN1C(=O)c2oc3ccccc3c(=O)c2C1c1cccs1 (configuration not stated) | 0
3 | CCOC(=O)/C(=C\C=C1/Sc2cc(OCC)c(OCC)cc2N1CC)C(C)=O | 3
4 | CCOC(=O)CSc1nnc(-c2ccccc2OC)o1 | -0.5
5 | O=C(NCCCCNC(=O)c1cccnc1)c1cccnc1 | 0
6 | CCc1ccc(Nc2nc3ccccc3c(=O)s2)cc1 | 1 (active)
7 | CC(c1ccc(Cl)cc1)n1c(-c2ccc3ccccc3n2)n[nH]c1=S (configuration not stated) | 1 (active)
8 | CNC(=S)SCCOc1ccc(C)cc1 | 3
9 | O=C(CSc1nc2ccccc2n1CCc1ccccc1)N1CCOCC1 | 0
10 | CCOc1ccc(-n2c(SC(C)C(=O)OC)nc3c(c2=O)SCC3)cc1 (configuration not stated) | -1 (active)
11 | COC(=O)c1c(NC(=O)Cc2cccs2)sc(C(=O)NC2CCCCC2)c1C | 0
12 | CCCCn1nnc(NC(=S)NC(=O)c2ccc(-c3cccc(Cl)c3Cl)o2)n1 | 0.5
13 | CCCCN(CCCC)C(=S)NC(=O)C(C)(C)C | 1 (active)
14 | CCN(CC)CCn1c(=S)[nH]c2cc(Cl)ccc2c1=O | 0
15 | O=C(CSc1nnc(-c2cccnc2)o1)OC1CCCCC1 | 0
16 | O=C(NC(=S)N1CCCCC1)c1cccs1 | 1 (active)
17 | Cc1ccc(OCC(O)Cn2c(=N)n(Cc3ccccc3)c3ccccc32)cc1 (configuration not stated) | -1 (active)
18 | CCn1c(=O)cc(OCC(=O)Nc2cccc(C)n2)c2ccccc21 | 0
19 | CCOC(=O)c1c(C)c(C(=O)N2CCc3ccccc3C2)c(C)n1CC | -1 (active)
20 | Clc1ccc(/C=N/Nc2nc(Cl)nc3ccccc23)cc1 | 0
21 | O=c1c2cccnc2[nH]c(=S)n1Cc1ccccc1 | 0
22 | CCCc1ccc(OCC(=O)NNC(=S)NC(=O)c2ccco2)cc1 | 1 (active)

Row | SMILES | manual score
23 | CCOC(=O)CSc1nc2c(sc3ccccc32)c(=O)n1CCCN1CCOCC1 | -1 (active)
24 | O=C(Nc1ccc(F)cc1)c1cccc2c1C(=O)N(Cc1ccccn1)C2 | 0
25 | CC1CCCCC1NC(=S)Nc1ccc(SC(F)F)cc1 (configuration not stated) | 1 (active)
26 | COc1cccc(/C=N/n2c(-c3cccs3)n[nH]c2=S)c1 | 1 (active)
27 | COCCn1nnnc1C(c1ccccc1)N1CCN(c2ccccc2)CC1 (configuration not stated) | 0
28 | Cc1ccc(NC(=O)Cc2ccccc2Cl)cc1S(=O)(=O)N(C)C | 1 (active)
29 | Cc1ccc(/C=N/n2c(-c3cccs3)n[nH]c2=S)cc1 | 1 (active)
30 | CC(C)OC(=O)CC12CN3CN(C1)CC(CC(=O)OC(C)C)(C3)C2=O | 0
31 | CC1(C)NC(=O)NC2(C)NC(=O)NC(C)(C)C12 (configuration not stated) | 0
32 | N=C1/C(=C/c2cccs2)C(=O)N=C2SN=C(SCc3ccccc3)N12 | 1 (active)
33 | COC(=O)c1ccccc1NC(=S)NC(NC(=O)c1ccco1)C(Cl)(Cl)Cl (configuration not stated) | 0
34 | Cc1cc(C)nc(Sc2ncnc3sc4c(c23)CCC4)n1 | 0
35 | Cc1cccc(OCC(=O)Nc2ccccc2N2CCN(C(=O)C(C)C)CC2)c1C | -1 (active)
36 | COc1cccc2[nH]c3c(N4CCCC(C)C4)ncnc3c12 (configuration not stated) | -1 (active)
37 | O=C(CSc1nc(-c2ccc(F)cc2)cs1)N1CCOCC1 | 0
38 | CCCn1c(=N)n(CC(O)COc2cccc(C)c2)c2ccccc21 (configuration not stated) | -1 (active)
39 | CCC(=O)Oc1oc(-c2ccccc2)nc1C=Nc1ccccc1OC | 0
40 | CN(C)S(=O)(=O)N(CC(=O)Nc1ccc2ccccc2c1)c1ccccc1 | 1 (active)
41 | CCc1cc2c(=O)n(CC)c(SC(C)C(=O)Nc3c(C)n(C)n(-c4ccccc4)c3=O)nc2s1 (configuration not stated) | 0
42 | CCOC(=O)C1=C(C)Nc2nnnn2C1c1ccccc1Cl (configuration not stated) | -1 (active)
43 | CC(c1ccc(F)cc1)n1c(-c2ccc3ccccc3n2)n[nH]c1=S (configuration not stated) | 0.5
44 | S=c1nc[nH]c2c1sc1nc(-c3ccccc3)c3c(c12)CCCC3 | 1 (active)

Row | SMILES | manual score
45 | O=c1cc(Cn2ccnc2)c2cc3c(cc2o1)CCC3 | 0
46 | O=C(O)CN=C(NS(=O)(=O)c1ccccc1)c1ccccc1 | 0
47 | COC(=O)Cn1c(CN2CCc3ccccc3C2)nc2c1c(=O)n(C)c(=O)n2C | 0
48 | CN(C)/C=C/C(=O)/C=C/c1cn(-c2ncc(C(F)(F)F)cc2Cl)c2ccccc12 | 0
49 | FC(F)Oc1ccccc1NC(=S)Nc1cccc(Cl)c1Cl | 1 (active)
50 | Cc1cc(Cl)ccc1OCC(=O)Nc1ccccc1N1CCOCC1 | -1 (active)
51 | CCCc1cc(-c2n[nH]c(=S)n2Cc2ccccc2)cs1 | 0
52 | COc1ccc(NC(=S)Nc2ccc(OCc3ccccc3)cc2)cc1OC | 0
53 | COc1cccc2c1OC[C@@H](CO)[C@H]2N(C)C(=O)Nc1ccccc1 | 0
54 | COC(=O)c1cc(OC)c(OC)cc1NC(=O)Nc1ccc(OC)cc1OC | 0
55 | COc1ccc(C2C(C(N)=O)=C(C)Nc3nc(-c4cccc(Cl)c4)nn32)cc1OC (configuration not stated) | 0
56 | CC1=NCCN1S(=O)(=O)c1cc(Cl)ccc1Cl | 0
57 | C=CCn1c(O)c(N=NC(=O)OC(C)(C)C)c2ccccc21 | 1 (active)
58 | Cc1ccc2c(CC(=O)NC3CCCc4ccccc43)coc2c1 (configuration not stated) | 0
59 | COC(=O)C(C)N(C(=O)c1cccc(Cl)c1)c1c(C)cccc1C (configuration not stated) | -1 (active)
60 | O=C(Cn1nc(Cc2ccncc2)c2ccccc2c1=O)N1CCN(C(=O)c2ccco2)CC1 | 0
61 | c1ccc2c(c1)oc1c(N3CCN(Cc4ccc5c(c4)OCO5)CC3)ncnc12 | -1 (active)
62 | O=S(=O)(Nc1ccccc1N1CCCCC1)c1ccc(Cl)s1 | 0
63 | Cc1sccc1C1C(C#N)=C(N)SC(N)=C1C#N | 0
64 | CC(C)(C)c1ccc(CN2C3=NCCCN3c3ccccc32)cc1 | -1 (active)
65 | Cn1sc(NC(=O)c2cccc(Cl)c2)nc1=O | 0
66 | Cc1nc2c(-c3ccccc3)c(C)[nH]n2c(=O)c1Cl | 0

Row | SMILES | manual score
67 | Nc1nc(Nc2ccccc2)nc(NCc2ccco2)c1[N+](=O)[O-] | 0
68 | CCC(c1nnnn1Cc1ccc(OC)cc1)N(CCCO)Cc1cc2cc3c(cc2[nH]c1=O)OCO3 (configuration not stated) | 0
69 | CCOC(=O)C1=C(C)N=C2SCCC(=O)N2C1c1sccc1C (configuration not stated) | 0
70 | Cc1cc(C)c2[nH]c(=S)cc(C)c2c1 | 1 (active)
71 | CCCCN(Cc1ccccc1)S(=O)(=O)c1ccc2[nH]c(=O)oc2c1 | 0
72 | COc1cccc(-c2nnc(Nc3nc4c(F)cccc4s3)o2)c1 | 1 (active)
73 | CC1CC(C)CN(C(=S)Nc2ccc(SC(F)F)cc2)C1 (configuration not stated) | 1 (active)
74 | Cc1cccc(S(=O)(=O)Nc2cccc3c2C(=O)c2ccccc2-3)c1 | 0
75 | CN1CCN(C(=O)c2sc(=S)n(-c3ccccc3)c2N)CC1 | 0
76 | Cc1cccc2sc(NC(=O)Cn3cccc3)nc12 | 0
77 | C/C(=N\NC(=S)NCCc1ccccc1)c1ccc(C)cc1 | 0
78 | CCCCn1c(NC(=O)c2ccccc2Cl)c(C#N)c2nc3ccccc3nc21 | -0.5
79 | CN(c1ccccc1)S(=O)(=O)c1ccc(NC(=S)NC(=O)c2ccccc2)cc1 | 0
80 | Cc1cc(NC(=O)c2ccco2)ccc1NC(=O)Cc1cccs1 | 0
81 | CC(C)Sc1oc(-c2ccco2)nc1S(=O)(=O)c1ccccc1 | -1 (active)
82 | O=C1/C(=C/c2ccc(N3CCCC3)cc2)NC(=S)N1C1CC1 | 3
83 | c1cn(C23CC4CC(CC(C4)C2)C3)cn1 | -1 (active)
84 | COc1cccc(N(CC(=O)Nc2cccc(C(C)=O)c2)S(C)(=O)=O)c1 | 0
85 | Oc1c(N=Nc2ccccn2)ccc2ccccc12 | 1 (active)
86 | CCCSc1nc(C)nc2c1c(=O)n(C)c(=O)n2C | 0
87 | COc1ccc2nc(/N=C/c3c(C)[nH]n(-c4ccc(C)cc4)c3=O)sc2c1 | 1 (active)
88 | COCCN=c1scc(-c2cccs2)n1/N=C/c1ccc(O)c(O)c1O | 0

Row | SMILES | manual score
89 | CC1CCCC(NC(=S)Nc2ccc(SC(F)F)cc2)C1C (configuration not stated) | 1 (active)
90 | Cc1ccccc1NC(=O)C(=O)NC(C)CCc1ccccc1 (configuration not stated) | 0
91 | FC(F)(F)c1cccc(NC(=S)NC2CCCC2)c1 | 1 (active)
92 | Cc1ccc2cccc(NC(=S)NC(=O)c3ccnn3C)c2n1 | 0
93 | O=C(COc1ccccc1Cl)NC(=S)N1CCc2ccccc21 | 1 (active)
94 | Cc1cc(CC(C)C)n(-c2nc3ccccc3c(=O)n2OCC(N)=O)n1 | 0
95 | COc1cccc(NC(=O)Cn2cc3c(n2)CCCCC3)c1 | 1 (active)
96 | COC(=O)c1sc(NC(=S)NC(=O)c2cccc(C)c2)nc1C | 0
97 | Fc1cccc(C2NN=C(c3ccccc3)S2)c1 (configuration not stated) | 1 (active)
98 | CN(C)CCNC(=O)c1cc2c(s1)-c1ccccc1OC2 | 0
99 | CCCCCc1nnc(NC(=O)Cc2cccs2)s1 | 0
100 | Cc1cc(C)nc(N(C#N)Cc2ccc(Br)cc2)n1 | -1 (active)
101 | CCOC(=O)c1cnc(SCC(=O)Nc2nc(C)c(C)s2)nc1N | 0
102 | O=C(CSc1nc(O)cc(=O)n1-c1ccccc1)N1CCCCC1 | 0
103 | O=C(CSc1nc2ccccc2c(=O)n1CC1CCCO1)N1CCN(c2ccccc2)CC1 (configuration not stated) | 0
104 | Cc1ccc(CC(=O)N2CCN(c3cccc(C(F)(F)F)c3)CC2)cc1 | 1 (active)
105 | CC(C)CCn1c(CN2CCN(Cc3ccccc3)CC2)nc2c1c(=O)[nH]c(=O)n2C | -1 (active)
106 | CCC(C)NC(=O)c1ccccc1NC(=O)Nc1ccccc1 (configuration not stated) | 0
107 | CCCn1c(=O)c2ccccc2n2c(SCc3nc4ccccc4s3)nnc12 | 0
